Data: PubChem BioAssay (Tox21)
Results filed as inconclusive are left out. Entries that show only a call come without a potency. Activity calls are given as the source filed them. Calls come from the whole dose curve; as a rule, active = well fitted cell-killing curve with a large enough effect in the repeat runs; inconclusive = weak or mixed curves, or effect the other way; inactive = flat fitted curve, though single readings scatter. Square brackets hold non-standard residues; d marks the D form. Peptide text beside a SMILES is read from it. * marks the point of attachment. Sta = CC(C)C[C@H](N)[C@@H](O)CC(=O)O; Isovaleryl = CC(C)CC(=O)*

Experiment: Nuclear factor erythroid 2-related factor 2/antioxidant responsive element (Nrf2/ARE) small molecule agonists: qHTS cell viability counter screen in human keratinocytes (AID 1919968); note: nearly all actives have a fitted effect of over 55% in size
Conditions: KeratinoSens HaCaT ARE cells viability, CellTiter-Fluor, 24 h; series mostly up to 92.4 µM
Source text: U.S. Tox21 Program National Center for Advancing Translational Sciences [NCATS] Division of Preclinical Innovation [DPI] U.S. Environmental Protection Agency [EPA] National Institutes of Environmental Health Sciences [NIEHS] National Toxicology Program [NTP] U.S. Food and Drug Administration [FDA] Tox21 Assay Overview: Oxidative stress has been implicated in the pathogenesis of a variety of diseases ranging from cancer to neurodegeneration. The antioxidant response element (ARE) signaling pathway plays an important role in the amelioration of oxidative stress. The KeratinoSens (Givaudan, Switzerland) is an in vitro test method which quantifies luciferase induction as a measure of activation of Keap1-Nrf2-antioxidationt/electrophile response element (ARE) dependant pathway in HaCaT human keratinocytes stably transfected with a selectable plasmid. The KeratinoSens assay is a cell-based assay with a reporter cell line to detect potential skin sensitizers by their ability to induce the Nrf2/ARE-response. The activation of the report gene under culture conditions can be detected by ONE-Glo Luciferase Assay System (Promega, Madison, WI). This cell line has been used to screen the Tox21 10K compound library to identify agonists that induce oxidative stress. The cytotoxicity of the Tox21 compound library against the KS-ARE cell line was tested in parallel by measuring the cell viability using CellTiter- Fluor assay system (Promega, Madison, WI) in the same wells.
Tox21 Assay Protocol Summary: HaCaT derived cell line KeratinoSens were dispensed at 1,500 cells/5uL/well in 1536-well white wall/solid bottom plates using a Multidrop Combi (ThermoFisher Scientific, Waltham, MA) dispenser. After the assay plates were incubated at 37 C/5% CO2 for 5 h, 23 nL of compounds dissolved in DMSO, positive controls or DMSO only was transferred to the assay plate by a pintool workstation (Kalypsys, San Diego, CA). The plates were incubated at 37 C/5% CO2 for 23 h, followed by addition of 1uL/well of CellTiter-Fluor reagent into the assay plates using a Flying Reagent Dispenser (Aurora Discovery, San Diego, CA) for cell viability readout that measures cytotoxicity. After 1 h incubation at 37 C/5% CO2 the fluorescence intensity was measured using a ViewLux (PerkinElmer, Shelton, CT) plate reader.
Potency is the fitted concentration of half-maximal effect.

SMILES | Potency
CCCCCCCCCCCC[N+](C)(C)CC(=O)[O-] | inactive
O=[N+]([O-])c1c(Cl)cc(Cl)cc1Cl | inactive
CN1CCN(N)CC1 | inactive
Nc1ccccc1O | inactive
COc1cc2nc(Cl)nc(N)c2cc1OC | inactive
CCCCc1nc2cccnc2n1Cc1ccc(-c2ccccc2-c2nnn[nH]2)cc1 | inactive
CCOC(=O)c1ncn2c1CN(C)C(=O)c1cc(F)ccc1-2 | inactive
COC(=O)/C=C\C(=O)O | inactive
COc1ccc(C2C(=O)c3ccccc3C2=O)cc1 | inactive
[Cl][Sc]([Cl])[Cl] | inactive
CC(C)CCOC(=O)CC(C)C | inactive
OCC(O)c1ccccc1 (stereo not given) | inactive
COC(=O)c1ccc(NC(C)=O)cc1OC | inactive
Clc1cc(Cl)nc(Cl)n1 | inactive
O=C(O)/C=C/c1ccc(/C=C/C(=O)O)cc1 | inactive
CN(CCOc1ccc(NS(C)(=O)=O)cc1)CCc1ccc(NS(C)(=O)=O)cc1 | inactive
Cc1ccc2c(Cl)cc(Cl)c(O)c2n1 | inactive
CC(=O)Oc1cc(C(C)C)c(OCCN(C)C)cc1C | inactive
C=CCc1ccccc1OCC(O)CNC(C)C (stereo not given) | inactive
Cc1cn[nH]c1 | inactive

SMILES | Potency
CC(N)C(=O)OC(C)(C)Cc1ccc(Cl)cc1 (stereo not given) | inactive
Cc1cc(S(=O)(=O)O)c(N)cc1Cl | inactive
COc1ccc(C(=O)c2ccc(OC)cc2O)c(O)c1 | inactive
Cc1cccc(C)c1NC(=O)CN1CCCC1 | inactive
O=C1OC(=O)c2cccc3cccc1c23 | inactive
C=C(C)CCO | inactive
CCN(CC)CCOCCOC(=O)C1(c2ccccc2)CCCC1 | inactive
CCC(=O)c1c(O)cc(O)cc1O | inactive
COc1ccc2c(c1)C(=O)N(CCc1ccc(S(=O)(=O)NC(=O)NC3CCCCC3)cc1)C(=O)C2(C)C | inactive
Nc1cc(Cl)c(O)c(Cl)c1 | inactive
COc1ccc(Nc2ccc(OC)cc2)cc1 | inactive
CC(=O)Oc1ccc(C2(c3ccc(OC(C)=O)cc3)C(=O)Nc3ccccc32)cc1 | inactive
CCNC(=O)NCCCOc1cccc(CN2CCCCC2)c1 | inactive
C[Si](C)(CCCN)O[Si](C)(C)CCCN | inactive
C[N+]1(CC2COC(c3ccccc3)(C3CCCCC3)O2)CCCCC1 (stereo not given) | inactive
O=C1N(c2ccccc2)c2ccccc2C1(Cc1ccncc1)Cc1ccncc1 | inactive
Cc1cccc(C)n1 | inactive
CCCCCCCCCCCCC | inactive
CC(C)CC(=O)N[C@H](C(=O)N[C@H](C(=O)N[C@@H](CC(C)C)[C@@H](O)CC(=O)N[C@@H](C)C(=O)N[C@@H](CC(C)C)[C@@H](O)CC(=O)O)C(C)C)C(C)C (Isovaleryl-VV[Sta]A[Sta]-OH) | inactive
C=CC(=O)OCCOCC(CC)(COCCOC(=O)C=C)COCCOC(=O)C=C | 31.9 µM (active)
